According to PubChem BioAssay AID1159580 (chemical genetic matrix, 2015):
Out of some 5,500 compounds screened, about 2,000 (36%) were called active. About 18% were inconclusive and are not listed. Cut-off read from the data, not from the text of the source: active = normalized growth mostly below about 0.91 (no sharp cut-off); inconclusive = no clear call, values can overlap the other calls; inactive = mostly above about 0.92. This is one part of the list.

Experiment: chemical genetic growth profiling, strain panel (AID 1159580);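 note: tested at 20 µM; growth read once vehicle control cultures reached saturation at 30 °C; 1 = growth at the plate median or of vehicle wells; lower values mean less growth of the strain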
Conditions: S. cerevisiae deletion strains, growth OD
[1] = locus YHR030C, strain SLT2, stronger effect = lower value
[2] = locus YHR079C, strain IRE1, stronger effect = lower value
[3] = locus YJL095W, strain BCK1, stronger effect = lower value
[4] = locus YJR066W, strain TOR1, stronger effect = lower value
[5] = locus YLR113W, strain HOG1, stronger effect = lower value
[6] = locus YNL183C, strain NPR1, stronger effect = lower value
[7] = locus YOR231W, strain MKK1, stronger effect = lower value
[8] = locus YPL256C, strain CLN2, stronger effect = lower value

Measured: normalized growth

CC(=O)OCC(=O)[C@@]1(O)CCC2C3CCC4=CC(=O)C=C[C@]4(C)[C@@]3(F)[C@@H](O)C[C@@]21C (stereo partly drawn)
inactive: [1] 1.07 | [2] 1.07 | [3] 1.01 | [4] 1 | [5] 0.999 | [6] 0.993 | [7] 1.05 | [8] 1.06

CC(/C=C/c1ccccc1)=N/OC(=O)c1ccccc1Cl
inactive: locus YAR019C, strain CDC15, stronger effect = lower value 0.967 | locus YBL105C, strain PKC1, stronger effect = lower value 0.97 | locus YBR135W, strain CKS1, stronger effect = lower value 0.974 | locus YBR136W, strain MEC1, stronger effect = lower value 0.969 | locus YBR160W, strain CDC28, stronger effect = lower value 0.97 | locus YDL017W, strain CDC7, stronger effect = lower value 0.976 | locus YDL028C, strain MPS1, stronger effect = lower value 0.981 | locus YDL101C, strain DUN1, stronger effect = lower value 0.976 | locus YDL108W, strain KIN28, stronger effect = lower value 0.982 | locus YDL132W, strain cdc53, stronger effect = lower value 0.978 | locus YDL214C, strain PRR2, stronger effect = lower value 0.902 | locus YDR052C, strain DBF4, stronger effect = lower value 0.981 | locus YDR054C, strain cdc34, stronger effect = lower value 0.96 | locus YDR226W, strain ADK1, stronger effect = lower value 0.979 | locus YDR477W, strain SNF1, stronger effect = lower value 0.911 | locus YER123W, strain YCK3, stronger effect = lower value 0.876 | locus YER133W, strain GLC7, stronger effect = lower value 0.917 | locus YFL009W, strain cdc4, stronger effect = lower value 0.974 | locus YFL029C, strain CAK1, stronger effect = lower value 0.969 | locus YFR003C, strain YPI1, stronger effect = lower value 0.97 | locus YFR019W, strain FAB1, stronger effect = lower value 0.936 | locus YFR028C, strain CDC14, stronger effect = lower value 0.969 | locus YGR040W, strain KSS1, stronger effect = lower value 0.887 | locus YGR052W, strain FMP48, stronger effect = lower value 0.949 | locus YGR092W, strain DBF2, stronger effect = lower value 0.874 | [1] 0.899 | [2] 0.888 | locus YHR082C, strain KSP1, stronger effect = lower value 0.96 | locus YHR205W, strain SCH9, stronger effect = lower value 0.864 | locus YIL147C, strain SLN1, stronger effect = lower value 0.974 | [3] 0.903 | locus YJL128C, strain PBS2, stronger effect = lower value 0.955 | locus YJL157C, strain FAR1, stronger effect = lower value 0.879 | locus YJR016C, strain ILV3, stronger effect = lower value 0.978 | locus YJR066W, strain TOR1 (second series), stronger effect = lower value 0.795 | [4] 0.963 | locus YKL048C, strain ELM1, stronger effect = lower value 0.936 | locus YKL067W, strain YNK1, stronger effect = lower value 0.907 | locus YKL101W, strain HSL1, stronger effect = lower value 0.902 | locus YKL193C, strain SDS22, stronger effect = lower value 0.974 | locus YKL203C, strain TOR2, stronger effect = lower value 0.954 | locus YLR133W, strain CKI1, stronger effect = lower value 0.896 | locus YLR403W, strain SFP1, stronger effect = lower value 0.86 | locus YML070W, strain DAK1, stronger effect = lower value 0.849 | locus YMR001C, strain CDC5, stronger effect = lower value 0.97 | locus YMR205C, strain PFK2 (second series), stronger effect = lower value 0.917 | locus YMR277W, strain FCP1, stronger effect = lower value 0.966 | locus YNL006W, strain LST8, stronger effect = lower value 0.984 | locus YNL020C, strain ARK1, stronger effect = lower value 0.905 | locus YNL161W, strain CBK1, stronger effect = lower value 0.968 | [6] 0.903 | locus YNL207W, strain RIO2, stronger effect = lower value 0.965 | locus YNL222W, strain SSU72, stronger effect = lower value 0.984 | locus YNL307C, strain MCK1 (second series), stronger effect = lower value 0.899 | locus YOL078W, strain AVO1, stronger effect = lower value 0.975 | locus YOL136C, strain PFK27, stronger effect = lower value 0.849 | locus YOR061W, strain CKA2, stronger effect = lower value 0.9 | locus YOR119C, strain RIO1, stronger effect = lower value 0.961 | [7] 0.84 | locus YOR329C, strain SCD5, stronger effect = lower value 0.974 | locus YPL031C, strain PHO85, stronger effect = lower value 0.909 | locus YPL153C, strain RAD53, stronger effect = lower value 0.896 | locus YPL204W, strain HRR25, stronger effect = lower value 0.897 | locus YPL209C, strain IPL1, stronger effect = lower value 0.966 | locus YPR025C, strain CCL1, stronger effect = lower value 0.977 | locus YPR106W, strain ISR1, stronger effect = lower value 0.964 | locus YPR111W, strain DBF20, stronger effect = lower value 0.961 | strain NNK1, stronger effect = lower value 0.963 | strain TSCII, stronger effect = lower value 0.961
active: [5] 0.734 | [8] 0.806

O=C(/C=C/C(=O)Oc1ccccc1C(=O)O)Oc1ccccc1C(=O)O
inactive: locus YAL021C, strain ccr4, stronger effect = lower value 0.961 | locus YAL026C, strain drs2, stronger effect = lower value 0.988 | locus YAL030W, strain snc1, stronger effect = lower value 0.992 | locus YBL061C, strain skt5, stronger effect = lower value 0.983 | locus YBR009C, strain hhf1, stronger effect = lower value 0.991 | locus YBR023C, strain chs3, stronger effect = lower value 0.994 | locus YBR171W, strain sec66, stronger effect = lower value 0.962 | locus YBR231C, strain swc5, stronger effect = lower value 0.984 | locus YBR279W, strain paf1, stronger effect = lower value 0.978 | locus YCL011C, strain gbp2, stronger effect = lower value 0.989 | locus YCL016C, strain dcc1, stronger effect = lower value 0.971 | locus YCL061C, strain MRC1, stronger effect = lower value 0.995 | locus YCL069W, strain vba3, stronger effect = lower value 0.99 | locus YCR088W, strain abp1, stronger effect = lower value 0.987 | locus YDL005C, strain med2, stronger effect = lower value 0.976 | locus YDL040C, strain nat1, stronger effect = lower value 0.992 | locus YDR001C, strain nth1, stronger effect = lower value 0.972 | locus YDR069C, strain doa4, stronger effect = lower value 0.98 | locus YDR137W, strain rgp1, stronger effect = lower value 0.969 | locus YDR159W, strain sac3, stronger effect = lower value 0.971 | locus YDR195W, strain ref2 0.976 | locus YDR297W, strain sur2, stronger effect = lower value 0.987 | locus YDR334W, strain swr1, stronger effect = lower value 0.99 | locus YDR335W, strain msn5, stronger effect = lower value 0.986 | locus YDR392W, strain spt3, stronger effect = lower value 0.995 | locus YEL003W, strain gim4, stronger effect = lower value 0.995 | locus YEL037C, strain rad23, stronger effect = lower value 0.998 | locus YEL061C, strain CIN8 (second series), stronger effect = lower value 0.981 | locus YER015W, strain faa2, stronger effect = lower value 0.992 | locus YER016W, strain bim1, stronger effect = lower value 0.971 | locus YER111C, strain swi4, stronger effect = lower value 0.975 | locus YER155C, strain BEM2 (second series), stronger effect = lower value 0.998 | locus YFR010W, strain ubp6, stronger effect = lower value 0.991 | locus YGL167C, strain pmr1, stronger effect = lower value 0.976 | locus YGL173C, strain kem1, stronger effect = lower value 1 | locus YGL227W, strain vid30, stronger effect = lower value 0.962 | locus YGL240W, strain doc1, stronger effect = lower value 0.984 | locus YGL253W, strain hxk2, stronger effect = lower value 0.995 | locus YHR013C, strain ard1, stronger effect = lower value 0.984 | locus YHR027C, strain rpn1, stronger effect = lower value 0.979 | [1] 1.01 | [2] 1.02 | locus YHR142W, strain chs7, stronger effect = lower value 0.974 | locus YJL092W, strain hpr5, stronger effect = lower value 0.989 | locus YJL095W, strain BCK1 (second series), stronger effect = lower value 0.992 | [3] 1.02 | locus YJL115W, strain asf1, stronger effect = lower value 0.968 | locus YJL129C, strain trk1, stronger effect = lower value 0.964 | locus YJL154C, strain vps35, stronger effect = lower value 0.996 | locus YJL164C, strain tpk1, stronger effect = lower value 0.99 | locus YJL166W, strain qcr8, stronger effect = lower value 0.997 | [4] 0.975 | locus YKL160W, strain elf1, stronger effect = lower value 0.981 | locus YKR026C, strain gcn3, stronger effect = lower value 0.968 | locus YKR091W, strain srl3, stronger effect = lower value 0.978 | locus YLL001W, strain dnm1, stronger effect = lower value 0.999 | locus YLL026W, stronger effect = lower value 0.961 | locus YLL041C, strain sdh2, stronger effect = lower value 0.987 | locus YLR027C, strain aat2, stronger effect = lower value 0.985 | [5] 0.987 | locus YLR221C, strain rsa3, stronger effect = lower value 1 | locus YLR258W, strain gsy2, stronger effect = lower value 0.988 | locus YLR262C, strain YPT6 (second series), stronger effect = lower value 0.996 | locus YLR320W, strain mms22, stronger effect = lower value 1.01 | locus YLR342W, strain FKS1, stronger effect = lower value 0.983 | locus YLR357W, strain rsc2, stronger effect = lower value 0.987 | locus YLR370C, strain arc18, stronger effect = lower value 0.994 | locus YLR384C, strain iki3, stronger effect = lower value 0.976 | locus YML120C, strain ndi1, stronger effect = lower value 0.974 | locus YMR058W, strain fet3, stronger effect = lower value 0.984 | locus YMR125W, strain sto1, stronger effect = lower value 0.967 | locus YMR129W, stronger effect = lower value 0.973 | locus YMR205C, strain PFK2, stronger effect = lower value 0.964 | locus YMR231W, strain pep5, stronger effect = lower value 0.979 | locus YNL071W, strain lat1, stronger effect = lower value 1 | [6] 0.976 | locus YNL209W, strain ssb2, stronger effect = lower value 0.971 | locus YNL248C, strain rpa49, stronger effect = lower value 0.985 | locus YNL322C, strain KRE1 (second series), stronger effect = lower value 0.93 | locus YNR049C, strain mso1, stronger effect = lower value 0.985 | locus YOR001W, strain rrp6, stronger effect = lower value 1 | locus YOR070C, strain gyp1, stronger effect = lower value 0.978 | locus YOR080W, strain dia2, stronger effect = lower value 0.98 | locus YOR083W, strain WHI5, stronger effect = lower value 0.935 | locus YOR106W, strain vam3, stronger effect = lower value 0.953 | [7] 1.01 | locus YOR265W, strain rbl2, stronger effect = lower value 0.979 | locus YOR270C, strain vph1, stronger effect = lower value 1.02 | locus YOR290C, strain snf2, stronger effect = lower value 0.98 | locus YPL051W, strain arl3, stronger effect = lower value 0.984 | locus YPL078C, strain atp4, stronger effect = lower value 0.984 | locus YPL106C, strain sse1, stronger effect = lower value 0.973 | locus YPL240C, strain hsp82, stronger effect = lower value 0.968 | [8] 1
